# DNMT1 inh: human DNMT1 methyltransferase inhibitors, primary screen, biochemical, molecular beacon, fluorescence, HinP1I cleavage, uHTS; inhibition (reported as % activation of signal), % at 10 µM; 0.83% of 360,000 active; AID 588458, 2011; in the data active = inhibition above about 50%
# MBD2 DNA inh: inhibitors of MBD2 binding to methylated DNA, primary screen, biochemical, TR-FRET, DNA-binding domain, human; MBD2 binding to methylated oligonucleotide; 0.31% of 370,000 active; AID 686964, 2013; inhibition, % at 4.4 µM; Methyl-CpG-binding domain protein 2 (Homo sapiens), Q9UBB5; in the data active = inhibition above about 13%
# Target sequence (Q9UBB5 whole entry, looked up, the tested form may be a part): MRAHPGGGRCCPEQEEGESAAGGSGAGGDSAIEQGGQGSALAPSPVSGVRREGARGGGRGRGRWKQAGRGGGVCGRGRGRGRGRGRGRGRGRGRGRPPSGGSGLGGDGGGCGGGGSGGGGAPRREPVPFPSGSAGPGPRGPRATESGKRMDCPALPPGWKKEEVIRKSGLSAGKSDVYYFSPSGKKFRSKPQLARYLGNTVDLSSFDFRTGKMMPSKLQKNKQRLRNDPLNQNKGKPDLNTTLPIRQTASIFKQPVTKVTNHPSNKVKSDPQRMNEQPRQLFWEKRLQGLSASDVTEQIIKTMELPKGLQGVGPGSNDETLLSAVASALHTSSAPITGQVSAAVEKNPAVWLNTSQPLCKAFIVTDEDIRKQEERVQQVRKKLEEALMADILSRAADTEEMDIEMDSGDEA
# PG9 binder: binders of HIV-1 gp120 antibody PG9, primary screen, biochemical, TR-FRET | TR-FRET gp120-PG9 antibody binding | inhibition, % at 6.7 µM | 0.43% of 360,000 active | AID 624416, 2012; in the data active = inhibition above about 8.5%
# LEDGF integ inh: blockers of LEDGF/p75-dependent integrase strand transfer – biochemical, TR-FRET, high throughput, primary screen; HIV-1 integrase (with human LEDGF/p75); TR-FRET IN-LEDGF/p75 DNA integration, Eu/Cy5; inhibition, % at 3.7 µM; 0.64% of 370,000 active; AID 743269, 2014;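 active = inhibition above the screen-wide mean plus 3 SD, cut at about 13% in these data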;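 note: signal is the Cy5 over europium emission ratio at 671 and 618 nm; 0% = plate median of compound wells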
# UHRF1 MBD2 ctr: UHRF1 methylated DNA binding inhibitors, primary screen, counter-screen for MBD2 inhibitor project, biochemical, TR-FRET, human UHRF1, single concentration | E3 ubiquitin-protein ligase UHRF1 (Homo sapiens), Q96T88 | UHRF1 binding to methylated oligo | inhibition, % at 4.4 µM | 0.75% of 370,000 active; in the data active = inhibition above about 21%;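 note: UHRF1 SRA domain binding a hemimethylated CpG hairpin DNA probe; 0% = median of test compound wells and 100% = reference inhibitor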
# rCAG RNA binder: binders of r(CAG) RNA repeats, primary screen, biochemical, fluorescence | r(CAG) RNA repeat, TO-PRO-1 dye displacement fluorescence | AID 651821, 2012 | inhibition, % at 3 µM | 1.3% of 370,000 active;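 active = inhibition above the plate cutoff, the mean of all test compounds on that plate plus 3 SD, cut at about 35% in these data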;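 note: 0% = DMSO alone and 100% = 100 µM mitoxantrone as full dye displacement; higher means more dye released from RNA so lower well fluorescence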
# Numbers without * were called inactive; i = inactive; . = no result given; + = active, no number. This is a sample that favours compounds with a hit; in the whole collection about 3.5% have one here.
SMILES,DNMT1 inh,MBD2 DNA inh,PG9 binder,LEDGF integ inh,UHRF1 MBD2 ctr,rCAG RNA binder
CCC1CCCCN1CCNC(=O)CCS(=O)(=O)c1ccc(Br)cc1 (stereo not given),0,6,-2,1,25*,-4
C=C(C)c1cccc(C(C)(C)NC(=O)N2CCCCC2CC)c1 (stereo not given),-2,7,-2,3,22*,-5
CC(C)CN1C(=O)C[C@]2(C(=O)N(C)c3ccc(NS(=O)(=O)C4CC4)cc32)C1c1ccccc1 (stereo not given in full),.,-3,.,10,5,1
CCOC(=O)c1sc(N2C(=O)C(O)=C(C(=O)c3ccc(C)o3)C2c2ccc(OC)c(OC)c2)nc1C (stereo not given),-5,1,-2,0,-1,33
COc1nc(N(C)C)nc(N(OC)S(=O)(=O)c2ccccc2Cl)n1,2,0,-1,-1,-1,-4
COC(=O)c1ccccc1-c1c2ccc(=N)cc-2oc2cc(N)ccc12,+,-436,-3,1,i,-72
CC(C)(C)c1ccc2c(c1)OC(C(=O)N/N=C/c1ccc[nH]1)CO2 (stereo not given),.,-1,.,0,-2,.
C#CCCCN([C@H](C(=O)OC)C(C)C)S(=O)(=O)c1ccccc1Br,.,-2,.,5,2,0
COc1ccc(CNC(=O)NC2CCCCC2)cc1,0,2,0,3,5,-2
C=CCNc1nc(C(=O)OCC(=O)c2ccc(F)cc2)cs1,0,-1,2,-1,-1,6
O=C(N/N=C/c1ccc([N+](=O)[O-])o1)c1cn(-c2ccccc2)nc1-c1ccc(Cl)cc1,50*,-1,-1,0,-2,8
Cc1ccc(C(=O)CCC(=O)N2CCC(C(N)=O)CC2)cc1,-1,-2,0,5,29*,7
CCn1c(C)cc(/C=C2/SC(=S)NC2=O)c1C,1,-2,-2,1,-5,0
COCCNC(=S)NC1CC2CCCC(C1)N2Cc1cccs1 (stereo not given),2,-2,-2,-3,-1,-6
O=C1C(C2=C(O)c3ccccc3C2=O)=Nc2ccccc21,41,-21,-14,1,-12,44*
COc1cccc2cc(C(=O)CS(=O)(=O)c3ccc(C(C)(C)C)cc3)c(=O)oc12,17,3,1,-2,1,38*
CCCOc1ccc(/C(O)=C2\C(=O)C(=O)N(CCCOC)C23C(=O)N(C)c2ccccc23)cc1 (stereo not given),2,1,11*,-2,-1,8
Cc1cc(C)c(C)c(S(=O)(=O)N2CCN(C)CC2)c1C,0,4,2,-2,39*,-6
CCc1ccc(Nc2ncc3c(n2)CC(C)(C)CC3=O)cc1,6,-5,-2,3,42*,-6
CCCCNC(=O)NC1CCN(CC(=O)Nc2ccc3c(c2)OCCO3)CC1,.,6,.,-6,32*,4
Cc1ccc(NC(=O)C2Cc3ccccc3O/C2=N\O)cc1C (stereo not given),0,3,-2,4,21*,4
Cc1cc(F)ccc1-c1cc(C(=O)Nc2ccccc2)[nH]n1,-2,1,0,-3,2,1
C=CCNc1nc2c(c(=O)[nH]c(=O)n2C)n1CCCc1ccccc1,4,-1,-2,-2,0,-5
CC(C)c1csc(CN2CCC(CO)(Cc3cccc(F)c3)CC2)n1,2,6,-1,-4,59*,-10
CCOC(=O)C1=C(C)N(c2ccc(OC)cc2)C(=O)/C1=C\c1cccs1,-1,8,-2,2,25*,3
CCOC(=O)C1=CN(Cc2ccco2)S(=O)(=O)N(C)C1CC (stereo not given),8,2,0,6,22*,1
CCOC(=O)c1sc(NC(=O)Nc2ccccc2F)nc1C,4,3,2,-2,3,11
CCN(c1ccccc1)S(=O)(=O)c1ccc(Cl)c(NC(=O)CSc2ncn[nH]2)c1,-1,4,-2,3,0,9
COCCCN(C(=O)CSCC(=O)Nc1ccc(C)cc1)c1c(N)n(Cc2ccccc2)c(=O)[nH]c1=O,-2,0,0,0,1,7

# From PubChem
